In the supplement of paper PMC10849652 one finds log2 fold change data, which are given here for 33 targets.

Of roughly 7,900 targets only a part is listed; those with a hit were picked by preference. About 0.6% of all pairs of compound and target were hits.

Sequence of UniProt A4D2B0 (A4D2B0 whole entry, looked up): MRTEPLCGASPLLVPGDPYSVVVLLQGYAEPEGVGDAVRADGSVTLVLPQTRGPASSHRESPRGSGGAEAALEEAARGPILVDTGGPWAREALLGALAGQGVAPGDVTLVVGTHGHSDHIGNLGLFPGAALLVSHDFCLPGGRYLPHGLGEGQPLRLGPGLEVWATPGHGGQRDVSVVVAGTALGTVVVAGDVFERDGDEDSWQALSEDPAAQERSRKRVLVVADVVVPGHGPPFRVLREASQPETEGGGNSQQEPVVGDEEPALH
Sequence of UniProt Q9BQD3 (Q9BQD3 whole entry, looked up): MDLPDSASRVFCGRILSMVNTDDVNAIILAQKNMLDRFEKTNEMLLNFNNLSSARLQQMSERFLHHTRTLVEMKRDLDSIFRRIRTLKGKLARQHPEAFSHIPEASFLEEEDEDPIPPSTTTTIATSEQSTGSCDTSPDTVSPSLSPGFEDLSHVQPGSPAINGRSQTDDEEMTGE
Sequence of UniProt O15066 (O15066 whole entry, looked up): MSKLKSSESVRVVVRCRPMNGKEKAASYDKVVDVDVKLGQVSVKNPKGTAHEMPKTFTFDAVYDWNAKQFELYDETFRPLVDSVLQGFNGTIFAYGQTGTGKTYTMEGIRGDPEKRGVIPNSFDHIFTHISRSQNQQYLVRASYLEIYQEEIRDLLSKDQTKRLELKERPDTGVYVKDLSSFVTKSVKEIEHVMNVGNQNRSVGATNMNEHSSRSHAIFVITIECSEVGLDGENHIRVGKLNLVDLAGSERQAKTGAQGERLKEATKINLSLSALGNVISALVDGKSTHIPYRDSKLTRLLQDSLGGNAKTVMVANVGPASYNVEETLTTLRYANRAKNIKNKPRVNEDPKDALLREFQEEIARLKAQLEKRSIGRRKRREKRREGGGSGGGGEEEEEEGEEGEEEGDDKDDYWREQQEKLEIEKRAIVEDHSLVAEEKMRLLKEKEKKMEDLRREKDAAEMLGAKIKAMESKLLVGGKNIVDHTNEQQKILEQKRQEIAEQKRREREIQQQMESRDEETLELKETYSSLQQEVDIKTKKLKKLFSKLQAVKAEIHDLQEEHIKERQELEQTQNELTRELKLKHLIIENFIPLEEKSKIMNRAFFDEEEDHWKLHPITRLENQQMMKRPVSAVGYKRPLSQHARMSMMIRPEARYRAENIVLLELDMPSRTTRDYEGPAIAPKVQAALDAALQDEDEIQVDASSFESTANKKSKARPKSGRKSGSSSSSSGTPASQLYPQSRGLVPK
Sequence of UniProt Q14680 (Q14680 whole entry, looked up): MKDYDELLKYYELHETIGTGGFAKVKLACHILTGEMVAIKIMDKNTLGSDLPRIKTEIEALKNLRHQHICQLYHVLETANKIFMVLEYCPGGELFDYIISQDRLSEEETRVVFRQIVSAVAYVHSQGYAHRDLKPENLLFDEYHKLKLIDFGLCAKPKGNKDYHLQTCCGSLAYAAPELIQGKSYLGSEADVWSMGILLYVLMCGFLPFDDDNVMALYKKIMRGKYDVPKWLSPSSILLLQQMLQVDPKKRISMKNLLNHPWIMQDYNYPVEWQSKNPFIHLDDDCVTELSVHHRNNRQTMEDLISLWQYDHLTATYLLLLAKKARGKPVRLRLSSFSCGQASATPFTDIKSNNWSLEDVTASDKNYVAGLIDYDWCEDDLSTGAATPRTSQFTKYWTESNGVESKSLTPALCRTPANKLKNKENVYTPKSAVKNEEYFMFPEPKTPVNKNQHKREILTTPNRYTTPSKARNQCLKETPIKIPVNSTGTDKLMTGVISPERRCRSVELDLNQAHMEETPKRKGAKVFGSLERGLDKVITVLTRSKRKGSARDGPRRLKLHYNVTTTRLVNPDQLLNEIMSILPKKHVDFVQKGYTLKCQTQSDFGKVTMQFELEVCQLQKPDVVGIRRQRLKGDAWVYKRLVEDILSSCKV
Sequence of UniProt O43934 (O43934 whole entry, looked up): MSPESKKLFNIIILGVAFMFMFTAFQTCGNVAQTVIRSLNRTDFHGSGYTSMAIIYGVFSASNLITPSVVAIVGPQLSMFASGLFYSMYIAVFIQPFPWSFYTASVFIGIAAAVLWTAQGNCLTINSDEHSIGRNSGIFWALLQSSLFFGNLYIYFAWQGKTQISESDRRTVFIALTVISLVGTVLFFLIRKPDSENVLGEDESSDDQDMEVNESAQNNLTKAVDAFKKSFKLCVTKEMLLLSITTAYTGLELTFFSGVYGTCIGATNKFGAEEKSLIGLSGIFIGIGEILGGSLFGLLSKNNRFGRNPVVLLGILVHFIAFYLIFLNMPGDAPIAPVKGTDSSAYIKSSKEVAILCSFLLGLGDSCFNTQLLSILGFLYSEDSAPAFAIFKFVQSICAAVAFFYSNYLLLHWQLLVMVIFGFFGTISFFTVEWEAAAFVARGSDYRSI
Sequence of UniProt Q8NHS3 (Q8NHS3 whole entry, looked up): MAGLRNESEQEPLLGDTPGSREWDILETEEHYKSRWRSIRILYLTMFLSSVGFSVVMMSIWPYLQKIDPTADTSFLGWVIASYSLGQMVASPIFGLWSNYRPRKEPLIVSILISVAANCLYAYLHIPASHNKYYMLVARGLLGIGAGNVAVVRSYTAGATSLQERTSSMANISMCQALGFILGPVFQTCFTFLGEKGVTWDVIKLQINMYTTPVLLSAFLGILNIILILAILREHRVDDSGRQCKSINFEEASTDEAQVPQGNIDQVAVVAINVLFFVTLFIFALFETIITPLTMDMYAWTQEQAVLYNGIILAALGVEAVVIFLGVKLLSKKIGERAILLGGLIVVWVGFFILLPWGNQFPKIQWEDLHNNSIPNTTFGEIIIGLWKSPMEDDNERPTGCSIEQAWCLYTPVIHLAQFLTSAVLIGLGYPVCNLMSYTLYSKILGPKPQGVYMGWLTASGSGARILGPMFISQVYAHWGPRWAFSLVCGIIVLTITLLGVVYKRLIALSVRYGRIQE
Sequence of UniProt P43361 (P43361 whole entry, looked up): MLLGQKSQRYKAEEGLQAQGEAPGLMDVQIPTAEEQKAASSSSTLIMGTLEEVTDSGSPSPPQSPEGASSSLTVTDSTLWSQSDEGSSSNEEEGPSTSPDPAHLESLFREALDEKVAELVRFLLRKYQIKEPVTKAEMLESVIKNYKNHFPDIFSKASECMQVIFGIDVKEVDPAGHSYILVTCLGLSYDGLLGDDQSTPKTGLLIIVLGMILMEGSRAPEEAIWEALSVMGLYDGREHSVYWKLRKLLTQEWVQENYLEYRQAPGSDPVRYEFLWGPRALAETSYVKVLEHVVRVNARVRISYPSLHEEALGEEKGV
Sequence of UniProt Q96PV6 (Q96PV6 whole entry, looked up): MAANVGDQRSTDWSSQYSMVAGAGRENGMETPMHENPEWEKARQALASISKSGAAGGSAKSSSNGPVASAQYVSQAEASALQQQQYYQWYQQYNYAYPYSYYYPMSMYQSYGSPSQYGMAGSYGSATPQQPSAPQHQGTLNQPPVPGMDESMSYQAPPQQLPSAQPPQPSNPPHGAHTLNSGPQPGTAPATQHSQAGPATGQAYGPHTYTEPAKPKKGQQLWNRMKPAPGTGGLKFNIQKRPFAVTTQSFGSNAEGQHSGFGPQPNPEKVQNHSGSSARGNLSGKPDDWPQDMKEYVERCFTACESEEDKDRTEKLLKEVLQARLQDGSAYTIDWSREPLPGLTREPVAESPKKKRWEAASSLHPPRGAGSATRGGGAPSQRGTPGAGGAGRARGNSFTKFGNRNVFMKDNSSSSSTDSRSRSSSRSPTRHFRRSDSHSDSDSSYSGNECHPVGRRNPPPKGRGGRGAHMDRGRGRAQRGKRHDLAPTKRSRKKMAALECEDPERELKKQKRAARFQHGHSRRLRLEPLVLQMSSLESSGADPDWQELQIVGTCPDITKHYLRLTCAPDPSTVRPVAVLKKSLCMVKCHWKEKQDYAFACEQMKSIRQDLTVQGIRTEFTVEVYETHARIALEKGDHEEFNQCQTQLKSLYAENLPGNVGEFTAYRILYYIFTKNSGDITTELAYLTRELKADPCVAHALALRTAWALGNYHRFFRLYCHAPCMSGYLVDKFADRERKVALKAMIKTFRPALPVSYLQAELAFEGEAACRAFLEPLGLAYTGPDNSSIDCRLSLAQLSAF
Sequence of UniProt Q92551 (Q92551 whole entry, looked up): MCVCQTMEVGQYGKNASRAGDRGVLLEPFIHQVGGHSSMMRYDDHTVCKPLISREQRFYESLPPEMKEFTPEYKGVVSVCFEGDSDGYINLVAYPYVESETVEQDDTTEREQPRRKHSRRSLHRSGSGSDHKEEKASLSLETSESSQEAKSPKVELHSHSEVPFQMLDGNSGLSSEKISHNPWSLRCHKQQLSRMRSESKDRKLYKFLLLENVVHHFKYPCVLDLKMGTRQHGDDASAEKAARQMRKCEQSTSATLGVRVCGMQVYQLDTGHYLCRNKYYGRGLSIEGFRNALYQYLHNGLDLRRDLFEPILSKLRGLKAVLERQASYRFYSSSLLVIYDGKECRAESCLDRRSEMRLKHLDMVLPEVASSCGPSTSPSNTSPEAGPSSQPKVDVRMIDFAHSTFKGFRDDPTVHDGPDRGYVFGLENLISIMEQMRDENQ
Sequence of UniProt O95279 (O95279 whole entry, looked up): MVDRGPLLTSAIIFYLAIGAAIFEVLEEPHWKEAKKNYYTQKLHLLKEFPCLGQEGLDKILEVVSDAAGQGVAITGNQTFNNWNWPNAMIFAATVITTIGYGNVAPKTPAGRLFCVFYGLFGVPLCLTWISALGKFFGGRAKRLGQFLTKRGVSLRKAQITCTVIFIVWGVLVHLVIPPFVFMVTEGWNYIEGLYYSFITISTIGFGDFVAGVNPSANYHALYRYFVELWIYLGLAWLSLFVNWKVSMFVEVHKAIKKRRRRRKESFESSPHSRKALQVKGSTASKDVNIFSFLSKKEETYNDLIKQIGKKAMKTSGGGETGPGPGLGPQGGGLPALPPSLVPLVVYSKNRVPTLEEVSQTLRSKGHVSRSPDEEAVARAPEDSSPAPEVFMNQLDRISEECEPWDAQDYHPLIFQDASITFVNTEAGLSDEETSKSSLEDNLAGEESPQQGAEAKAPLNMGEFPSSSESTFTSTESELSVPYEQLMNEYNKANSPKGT

Compound in one assay: CN1C2=C(C3=C1C(=O)N(N=C3)CC4=CC(=CC=C4)N)SC(=C2)S(=O)C
As to the kind of experiment: log2 fold change, soluble protein after heating vs DMSO (PISA); higher = thermal stabilisation; K562 cells, 10 uM, 30 min; active = over 0.2 and 3.5 SD of the protein, either way, in both replicates (recomputed). The gist of the method: (§1)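 Thermal stability values are relative to control samples and come from duplicates. They are expressed as log2 fold changes. For measurement, K562 cells (2×10^6 cells/mL) received 10 μM compound for 30 min, and aliquots were heated for 3 min over 48°C-58°C, pooled, and extracted at 4°C in PBS with 0.5% NP-40. Soluble protein, the supernatant after 21,000xg for 90 min, was quantified by TMTpro 16plex LC-MS/MS with equalised channel sums.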
As to LRBA, A0A494BZW2, the log2 fold change was 0.043 (inactive).
On the same count and under the same terms, to MED22 (UniProt Q15528) belongs -0.043 (inactive).
Same read-out and setting: to LRFN1 (UniProt Q9P244) belongs 0.069 (inactive).
On the same count and under the same terms, to ILRUN (UniProt Q9H6K1) belongs -0.09 (inactive).
Take MAN2B2 (UniProt Q9Y2E5): the log2 fold change was 0.013 (inactive).
Same read-out and setting: as for LENG8 (UniProt Q96PV6), the figure is -0.225 (inactive).
For the target MFSD8 (UniProt Q8NHS3), the log2 fold change is 0.046 (inactive).
On the same count and under the same terms, as for LUM (UniProt P51884), the figure is 0.054 (inactive); as for METAP1D (UniProt Q6UB28), 0.052 (inactive).
Turning to MED8 isoform 2 (UniProt Q96G25), the log2 fold change is 0.052 (inactive).
Still for that read-out and setting: as for MARK2 (UniProt E9PC69), the figure is 0.187 (inactive).
Still for that read-out and setting: to KMT2C isoform 3 (UniProt Q8NEZ4) belongs 0.026 (inactive); to MELK (UniProt Q14680), 0.034 (inactive).
Same read-out and setting: as for IP6K1 (UniProt Q92551), the figure is 0.147 (inactive); as for MED25 isoform 3 (UniProt Q71SY5), -0.155 (inactive); as for MBLAC1 (UniProt A4D2B0), -0.021 (inactive).
Regarding KIF3B (UniProt O15066), the log2 fold change is -0.052 (inactive).
Turning to ITM2B (UniProt Q9Y287), the log2 fold change is -0.197 (inactive).
Same read-out and setting: to MAGEA8 (UniProt P43361) belongs 0.038 (inactive).
Same read-out and setting: to MED17 (UniProt Q9NVC6) belongs 0.036 (inactive); to LPGAT1 (UniProt Q92604), -0.029 (inactive).
The same measure, in the same setting: as for MFSD11 (UniProt O43934), the figure is -0.026 (inactive); as for KCNK5 (UniProt O95279), 0.223 (inactive).
With IL27RA (UniProt Q6UWB1), the log2 fold change is -0.219 (inactive).
As to MED12 isoform 2 (UniProt Q93074), the log2 fold change was 0.154 (inactive).
In the case of KXD1 (UniProt Q9BQD3), the log2 fold change was 0.011 (inactive).
For MASTL (UniProt Q96GX5), the log2 fold change was 0.081 (inactive).
Regarding MAPK14 (UniProt Q16539), the log2 fold change is -0.231 (inactive).
Regarding IMMP1L (UniProt Q96LU5), the log2 fold change is -0.097 (inactive).

Compound in the next assay: CN1CCC(CNc2ccc3ncc(-c4cccc(OC(F)(F)F)c4)n3n2)CC1
Described as above. The gist of the method:
as §1
For the target LRBA, A0A494BZW2, the log2 fold change was -0.115 (inactive).
The same measure, in the same setting: as for KIZ (UniProt Q2M2Z5), the figure is -0.399 (inactive); as for MFSD1 isoform 6 (UniProt Q9H3U5), -0.012 (inactive).
Take LENG8 (UniProt Q96PV6): the log2 fold change was -0.238 (inactive).
The same measure, in the same setting: as for MFSD8 (UniProt Q8NHS3), the figure is 0.127 (inactive); as for KMT2C isoform 3 (UniProt Q8NEZ4), -0.337 (active).
The same measure, in the same setting: as for MELK (UniProt Q14680), the figure is -0.426 (inactive).
Still for that read-out and setting: to IP6K1 (UniProt Q92551) belongs -0.052 (inactive).
Take MED25 isoform 3 (UniProt Q71SY5): the log2 fold change was -0.043 (inactive).
The same measure, in the same setting: as for MBLAC1 (UniProt A4D2B0), the figure is 0.063 (inactive); as for KIF3B (UniProt O15066), 0.378 (active).
As to MAGEA8 (UniProt P43361), the log2 fold change is -0.07 (inactive).
Still for that read-out and setting: as for MED17 (UniProt Q9NVC6), the figure is -0.134 (inactive); as for MFSD11 (UniProt O43934), -0.345 (active); as for KCNK5 (UniProt O95279), -0.073 (inactive).
The same measure, in the same setting: to MED12 isoform 2 (UniProt Q93074) belongs -0.071 (inactive).
Still for that read-out and setting: as for MCM10 (UniProt Q7L590), the figure is 0.096 (inactive); as for KXD1 (UniProt Q9BQD3), -0.096 (inactive); as for MCOLN3 (UniProt Q8TDD5), -0.084 (inactive).
For the target MAPK14 (UniProt Q16539), the log2 fold change was -0.03 (inactive).
